Bioassay records as filed in PubChem.
GLP-1R agonist – agonists of human GLP-1 receptor; P43220; HEK293 GLP-1R CRE-luciferase, luminescence, 4-6 h; cells express a hypersensitive GLP-1R form; Potency, µM (series often up to 45.6 µM), for the others: at the top dose activation, hits mostly activators; 0.007% of 380,000 active; AID 624172; further: potency means the concentration at half of the fitted maximal effect; % of control where 0% means no effect
Target sequence (P43220 whole entry, looked up): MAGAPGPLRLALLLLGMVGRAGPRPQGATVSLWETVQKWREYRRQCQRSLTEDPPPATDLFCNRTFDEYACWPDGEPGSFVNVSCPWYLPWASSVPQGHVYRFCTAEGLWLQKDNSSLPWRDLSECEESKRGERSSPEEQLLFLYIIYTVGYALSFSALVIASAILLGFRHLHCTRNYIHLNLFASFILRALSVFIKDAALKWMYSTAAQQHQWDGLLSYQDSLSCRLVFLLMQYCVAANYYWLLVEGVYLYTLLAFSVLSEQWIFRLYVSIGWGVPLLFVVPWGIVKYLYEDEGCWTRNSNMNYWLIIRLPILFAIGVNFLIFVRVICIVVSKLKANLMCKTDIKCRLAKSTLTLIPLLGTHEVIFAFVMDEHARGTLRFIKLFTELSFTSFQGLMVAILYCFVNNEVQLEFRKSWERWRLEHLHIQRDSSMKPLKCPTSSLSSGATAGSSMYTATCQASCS
GLP-1R inv ag – inverse agonists of human GLP-1 receptor. Potency, µM (doses to about 38.3 µM), for the others: at the highest dose activity change, negative = inhibition, most hits filed as inhibitors. HEK293 GLP-1R CRE-luciferase, luminescence, 24 h; GLP-1R form is constitutively active. 1.6% of 410,000 active. P43220; further: potency means the concentration at half of the fitted maximal effect; on the % scale 0 is the no-effect control and ±100 the full control effect; nearly all actives have a fitted effect of over 55% in size
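HEK293 cells stably co-expressing constitutively active GLP-1R and a cAMP-responsive luciferase reporter were seeded in DMEM with 10% Nu serum, given compounds after 12 h, and incubated 24 h at 37 deg C. Luminescence was then read.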
GLP1R cytotox – cytotoxicity counter-screen for GLP-1 receptor inverse agonists; HEK293 cAMP-luciferase reporter cells, luminescence, 24 h; Potency, µM (titrated, usually from 38.3 µM), for inactives: top-dose activity change, negative = inhibition, usual class: inhibitors; 0.13% of 410,000 active;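 further: loss of luciferase light is scored as toxicity; potency means the concentration at half of the fitted maximal effect; on the % scale 0 is the no-effect control and ±100 the full control effect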
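Step one: seed cells (200 cells/uL, DMEM with 10% Nu serum, 1% pen-strep). Step two: 12-hour incubation at 37 deg C. Step three: pin 23 nL compound, incubate 24 hr. Step four: add luciferase reagent, read luminescence 12 min later.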
TRHR enhancer-1 – allosteric enhancers of human TRH receptor | 0.66% of 360,000 active | AID 493056 | TRHR cells, fluo-8 calcium fluorescence, EC20 TRH enhancement | enhancement, % at 2 µM; in the data active means enhancement above about 30%; further: 0% is about no effect
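TRHR-expressing cells loaded with fluo-8 calcium dye were read kinetically (ex 480/em 530) during compound addition, then stimulated with an EC20 of TRH (10 nM final). Enhancement of the Gq-mediated intracellular calcium response was scored.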
PTHR1 ag – activates the human parathyroid hormone receptor PTHR1. Q03431. HEK293 GP2 PTHR1 cells, GloSensor cAMP luminescence, 1 h. Potency, µM (highest dose often 115 µM), for the others: at the top dose activation, usual class: activators. 0.075% of 410,000 active. AID 743266; further: potency means the concentration at half of the fitted maximal effect; nearly all actives have a fitted effect of over 55% in size
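HEK-293-derived GP2 cells expressing PTHR1 and a GloSensor cAMP reporter, 3,000/well, plated overnight, given luciferin plus IBMX (each 0.5 mM as added) for 1 h at 37 °C, then compound for 1 h at 37 °C. Luminescence was read after 15 min at room temperature.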
TRHR agonist-1 – agonists of human TRH receptor | P34981 | TRHR cells, calcium flux fluo-8, FDSS agonist mode | activation, % at 2 µM | 0.18% of 360,000 active | AID 493084; in the data active means activation above about 30%; further: 0% is about no effect
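Fluo-8-loaded TRHR cells; 10 s baseline, compound added, kinetic Ca2+ fluorescence read 1/s, agonist mode.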
TRHR enhancer-2 – confirmation of human TRH receptor allosteric enhancers. shares compounds with TRHR enhancer-1. 970 tested, under 10 active. activity change, negative = inhibition, % at 46.1 µM. TRH receptor cell assay, enhancer confirmation qHTS. AID 493076;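 further: compound effect scored on response to added TRH at EC20 of 10 nM; 0% is about no effect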
TRHR agonist-2 – human TRH receptor agonism confirmation; shares compounds with TRHR enhancer-1; TRHR-expressing cells, agonist activation read-out; Potency, µM (top dose mostly 46.1 µM), without a hit: at the highest dose activation, most hits filed as activators; 8% of 970 active; further: potency means the concentration at half of the fitted maximal effect; 0% is about no effect; nearly all actives have a fitted effect of over 75% in size
* = called active by the depositor; i = inactive; ? = inconclusive; . = not tested or not shown; [ ] = dose if it differs, or a comment. Hits are enriched below; roughly 2.4% of the tested compounds scored in any of these assays. Unless noted, the call rests on the fitted dose curve; in most records, active means well fitted curve in the direction sought with a large enough effect; inconclusive means small, poorly fitted or top-dose-only effect, or another doubt; inactive means no such curve, though single readings can be large; an effect the other way counts as inactive or inconclusive.

SMILES	GLP-1R agonist	GLP-1R inv ag	GLP1R cytotox	TRHR enhancer-1	PTHR1 ag	TRHR agonist-1	TRHR enhancer-2	TRHR agonist-2
Cc1cc2c3c(c1)C(C)(c1ccccc1)CC(C)(C)N3C(=O)C21C(C#N)=C(N)OC2=C1C(=O)CC(C)(C)C2 (configuration not stated)	-17.3%	?	-24.4%	0.1	-6.0%[57.5 µM]	0.0	.	.
Cc1oc(-c2ccccc2)nc1C(=O)OCC(=O)NC(=O)NCC(C)C	-0.1%	11.9%	-12.2%	48.6*	i	0.2	-4.4	-0.7%
COc1ccc(-n2c(SCC(=O)Nc3ccc(C)cc3)nc(O)c(Cc3ccccc3)c2=O)cc1	-2.5%	-16.7%	11.6%	2.8	i	0.0	.	.
N#Cc1c(N)n(CCNC(=O)c2ccccc2)c2nc3ccccc3nc12	-2.8%	23.8%	370.2%	4.0	-27.3%	27.7	-5.8	-0.7%
O=C(NCCOc1ccccc1)C1CCC(=O)N(C2CCCCCC2)C1 (configuration not stated)	8.8%	-14.2%	-1.1%	57.7*	-23.2%	0.1	4.5	-0.7%
Nc1c(S(=O)(=O)c2ccccc2)c2nc3ccccc3nc2n1Cc1ccco1	-5.9%	0.0%	0.5%	2.3	i	28.1	-1.0	?
COc1ccc(N2CCN(C(=S)NC(=O)c3cccs3)CC2)c([N+](=O)[O-])c1	9.1%	?	?	-23.3	-12.3%	-0.4	.	.
O=C(CC(C(=O)O)c1cccc(Cl)c1)c1ccccc1 (configuration not stated)	-1.9%	15.2%	0.5%	-0.4	i	0.9	.	.
COc1ccc(COC(=O)C2=C(C)NC(=O)NC2c2ccccc2)cc1 (configuration not stated)	2.9%	-4.4%	3.1%	43.9*	-34.4%	0.1	-5.1	0.4%
COc1ccc(CNC(=O)c2cc(C3CC3)nc3c2cnn3C(C)C)cc1OC	10.7%	15.6%	1.8%	-14.4	-20.5%	-0.9	.	.
CCc1ccc2nc(/N=C(\N)NC(=O)c3ccccc3)nc(C)c2c1	5.5%	6.4%	5.9%	45.3*	-21.6%	-0.1	9.2	8.2%
COc1ccc(CN2C(=NC(=O)c3ccccc3)SC3CS(=O)(=O)CC32)cc1 (configuration not stated)	-0.6%	10.5%	-20.4%	3.0	-32.4%	1.5	.	.
O=C(CCC1N=C2c3ccccc3N=C(SCC(=O)Nc3cccc(Cl)c3)N2C1=O)NCc1ccco1 (configuration not stated)	.	0.1%	-2.7%	-4.4	-11.5%	0.0	.	.
CCc1cc(C(=O)N2CCc3c([nH]c4ccccc34)C2c2ccc(OC)cc2F)no1 (configuration not stated)	9.7%	?	0.8%	6.2	-3.1%	-0.4	.	.
CC(C)CC(NC(N)=O)C(=O)Nc1ccc(Cl)c(Cl)c1 (configuration not stated)	-0.7%	-28.0%	1.1%	8.2	-0.6%	-0.3	.	.
Cc1c2ccccc2nc2c(F)c(NCCO)c(F)c(F)c12	1.8%	99.3%	11.9%[1.53 µM]	11.2	i	37.1*	7.7	16.4µM*
CCOc1ccc(Nc2nc(N3CCOCC3)nc(N3CCOCC3)n2)cc1	7.8%	?	18.5%	50.2*	-16.2%	0.6	-5.4	1.6%
CCOc1ncccc1C(=O)OCc1ccc(Cl)cc1	7.9%	22.4%	-0.5%	0.4	-24.7%	-1.3	.	.
Cc1ccc(-n2nc3ccc(NC(=O)Cc4ccc(Cl)cc4)cc3n2)cc1	.	4.3%	-6.0%	0.3	i	0.8	.	.
COc1cc2ncnc(NCc3ccco3)c2cc1OC	11.2%	36.3%	-5.9%	74.5*	-73.6%	-1.6	-5.9	4.0%
CCOCc1c(C(=O)Nc2cc(OCC)c(N3CCOCC3)cc2OCC)oc2ccccc12	6.6%	6.2%	-1.8%	-10.3	-11.4%	0.1	.	.
O=C(CSC1=NS(=O)(=O)c2ccccc21)Nc1ccccc1	-6.2%	10.6%	-28.7%	10.5	-39.3%	1.0	.	.
CC1CCN(CC(=O)Nc2ccc(S(=O)(=O)N3CCC(C)CC3)cc2)CC1	1.3%	?	?	0.1	24.6%	0.5	.	.
O=[N+]([O-])c1cc(C(F)(F)F)ccc1N1CCC(O)CC1	19.1%	-9.6%	-1.2%	4.4	i	-2.1	.	.
Cc1cc(C)c2cc(C#N)c(N3CCCN(C(=O)c4cnccn4)CC3)nc2c1	23.7%	?	-2.6%	2.6	-19.9%	-0.4	.	.
SMILES	GLP-1R agonist	GLP-1R inv ag	GLP1R cytotox	TRHR enhancer-1	PTHR1 ag	TRHR agonist-1	TRHR enhancer-2	TRHR agonist-2
Cc1ccc(C)c(NC(=O)C2CCCN(S(=O)(=O)c3c(C)nn(C)c3C)C2)c1 (configuration not stated)	5.9%	-15.8%	-0.9%	-0.5	i	30.2*	-7.2	3.6%
COc1ccc2c(C)c(C(=O)N3CCN(Cc4ccccc4)CC3)oc2c1	9.9%	?	25.2%	70.2*	-56.0%	0.1	?	-0.4%
CC1Cc2ccccc2N1C(=O)CSc1nnc2sc3ccccc3n12 (configuration not stated)	8.3%	?	-7.1%	62.5*	i	-0.2	1.1	-0.7%
CCOc1ccc(CN2CCNC(=O)C2CC(=O)NCCCOc2cccnc2)cc1 (configuration not stated)	13.2%	-4.9%	4.6%	-3.0	i	0.1	.	.
COc1ccccc1OCC(=O)OCC(=O)Nc1sccc1C(N)=O	9.9%	0.4%	14.1%	-2.1	-47.8%	33.5*	-1.1	?
CCN(CC)C(=O)C1c2ccccc2Oc2ccccc21	8.1%	?	-0.5%	46.4*	-5.8%	2.6	-7.9	1.3%
OCC1(CCc2ccccc2)CCN(Cc2ccccc2Cl)CC1	11.6%	?	8.8%	60.3*	-17.1%	3.0	-5.3	4.8%
CC(=Nc1cccc(O)c1)c1sc2ccccc2c1O	-4.3%	8.1%	2.2%	14.0	-15.3%	29.1	-2.5	?
O=C(Nc1ccccc1C(=O)O)c1cc(S(=O)(=O)N2CCOCC2)c(Br)s1	-2.2%	12.3%	-25.2%	44.7*	-4.7%	-0.6	4.1	-0.5%
O=C(NCc1ccco1)C(Cc1ccccc1)NS(=O)(=O)c1cccc2nsnc12 (configuration not stated)	2.0%	8.3%	3.8%	-1.8	-33.3%	0.1	.	.
O=C(CSc1ccc(Br)cc1)N1CCN(C(=O)c2ccco2)CC1	10.5%	6.6%[7.66 µM]	8.6%[7.66 µM]	59.7*	-2.2%	-0.7	-3.0	-0.2%
COc1ccc(N(CC(=O)NC2CCCC2)C(=O)c2ccc(C)s2)c(OC)c1	17.8%	8.1%	-4.7%	0.8	i	-0.5	.	.
